# CYP2C19 inh – blocks human cytochrome P450 2C19 | inhibition, % at 5 µM | CYP2C19 Supersomes, luciferin-H EGE luminescence, 30 min | hit rate 21% among 96,000 | AID 778;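 active = CYP2C19 inhibition above a set limit at 5 µM in the primary screen, cut at about 50% in these data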
# Pyk2 oligo antag – blocks oligomerization of human Pyk2 in cells. Q14289. Q293 cells, Pyk2 FERM NanoBiT luminescence; hits give low values. z-score (the deposit names both 25 µM and 10 µM). hit rate 0.83% among 99,000;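 active = Z-score of -3 or lower, scaled per plate to the spread of control and sample wells; inactive = z-score above -3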;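 note: negative z-score means lost luminescence so less FERM oligomerization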
# CYP2C9 inh – human CYP2C9 inhibition. CYP2C9 Supersomes, luciferin-H conversion, luminescence. hit rate 20% among 96,000. inhibition, % at 5 µM. P11712;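 active = blocking of liver enzyme CYP2C9 beyond about 50% at 5 µM, limit read from the data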
# Target sequence (P11712 whole entry, looked up): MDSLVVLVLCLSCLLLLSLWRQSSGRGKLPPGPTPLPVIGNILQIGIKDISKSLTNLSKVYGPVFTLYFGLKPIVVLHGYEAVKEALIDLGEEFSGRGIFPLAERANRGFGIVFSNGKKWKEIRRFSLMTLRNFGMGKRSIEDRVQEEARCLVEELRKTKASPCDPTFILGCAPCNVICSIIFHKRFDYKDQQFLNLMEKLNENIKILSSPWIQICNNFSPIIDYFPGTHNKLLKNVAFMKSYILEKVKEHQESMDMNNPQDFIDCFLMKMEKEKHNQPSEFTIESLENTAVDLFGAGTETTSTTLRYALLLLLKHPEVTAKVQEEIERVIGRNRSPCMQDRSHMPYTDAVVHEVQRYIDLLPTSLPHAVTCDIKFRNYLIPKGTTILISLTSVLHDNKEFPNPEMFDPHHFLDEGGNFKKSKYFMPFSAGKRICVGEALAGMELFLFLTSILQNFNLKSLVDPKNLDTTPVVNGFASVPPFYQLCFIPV
# CYP2C9 activ – activators of human CYP2C9; P11712; recombinant CYP2C9, luciferin-H conversion, luminescence; hits give high values; factor 1 = untreated enzyme, 0 = blocked; activation factor at 5 µM; hit rate 1.4% among 96,000; AID 1024;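 active = activation factor of 2 or more for CYP2C9 at a 5 µM dose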
# CYP2C19 act – increases human CYP2C19 enzyme activity. recombinant CYP2C19, luciferin-H EGE luminescence; hits give high values; 0 = fully inhibited enzyme, 1 = untreated enzyme. P33261. 96,000 tested, under 10 active. activation factor at 5 µM. AID 1025;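 active = activation factor of at least 2 at 5 µM in the primary screen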
# Hits are given with their value; . = inactive; / = no result shown. In the library only some 28% were active in any assay of this set; here they are far more common.
SMILES,CYP2C19 inh,Pyk2 oligo antag,CYP2C9 inh,CYP2C9 activ,CYP2C19 act
COc1cccc(C2(O)CCN(C(=O)C3CCC3)CC2)c1,64,.,.,.,.
FC(F)(F)c1cnc(Oc2ccccc2-c2nnco2)c(Cl)c1,95,.,.,.,.
CC1=NN(C(=O)Cc2ccccc2)C(O)(c2cccnc2)C1 (stereo not drawn),.,.,.,.,.
Cc1ccc(C2C3=C(CCCC3=O)Nc3nc(SCC(=O)NCc4ccco4)[nH]c(=O)c32)cc1 (stereo not drawn),.,.,.,.,.
CC(C)(C)n1nnnc1CN(Cc1cccnc1)Cc1ccccc1Cl,88.1,.,.,.,.
COC(=O)C1C(=O)c2c([nH]c(C(=O)OC3CCCCC3)c2C)CC1C (stereo not drawn),.,/,.,.,.
CCn1c(SCc2nc3ccccc3[nH]2)nnc1-c1ccncc1,93,.,.,.,.
CCOC(=O)c1cc2sccc2n1CC(=O)Nc1ccc(OC)c(OC)c1,87,.,.,.,.
Cn1c(Cl)c(/C=N/OC(=O)c2cccc(Cl)c2)c2ccccc21,.,.,.,.,.
O=C(Cc1nc2ccccc2[nH]1)NCc1ccco1,.,.,.,.,.
CCN(CC)c1ccc(NC(=O)C2CCCN(S(=O)(=O)c3cccnc3)C2)c(C)c1 (stereo not drawn),.,/,.,.,.
COC(=O)c1cc(O)c(OCc2ccccc2)c(O)c1,95.0,.,91.4,.,.
Clc1ccc(NCn2cncn2)nc1,.,.,.,.,.
O=C(CSc1ccc(Cl)cc1)Nc1ccccc1N1CCN(C(=O)c2ccccc2)CC1,.,.,.,.,.
COCCn1nnnc1SCC(=O)c1ccc(F)cc1,/,.,/,/,/
COc1ccc(CCNC(=O)c2cccnc2)cc1OC,.,.,.,.,.
c1ccc2c(c1)[nH]c1c(N3CCOCC3)ncnc12,.,.,52,.,.
CCNc1nc(OCCNS(=O)(=O)c2cc(C)ccc2C)nc(N(C)C)n1,57.6,.,.,.,.
Cc1cc2nc(SCCOC(=O)Nc3ccc(Cl)cc3)nc(C)c2cc1C,.,.,.,.,.
COc1ccc2nc(NC(=O)C3CCCN(S(=O)(=O)c4cccc5nonc45)C3)sc2c1 (stereo not drawn),/,.,/,/,/
Cc1ccc(N2CCN(C(=O)c3ccccc3)CC2)c(C)c1,96.0,.,75.8,.,.
CC1CCN(S(=O)(=O)c2ccc(NC(=O)c3cccs3)cc2)CC1,84,.,96,.,.
CCOC(=O)Cn1cnc([N+](=O)[O-])n1,.,.,.,.,.
CC(Sc1ccccc1)C(=O)Nc1ccccc1C(=O)N1CCOCC1 (stereo not drawn),.,.,.,.,.
CC(C)C(c1nnnn1Cc1ccco1)N1CCN(c2nc3ccccc3s2)CC1 (stereo not drawn),.,.,.,.,.
SMILES,CYP2C19 inh,Pyk2 oligo antag,CYP2C9 inh,CYP2C9 activ,CYP2C19 act
Cc1ccc(/C=C2\CCC3=C2OC(N)=C(C#N)C3c2ccc(C)cc2)cc1 (stereo not drawn),.,.,56,.,.
O=C(CCSc1nc(-c2ccco2)cc(C(F)(F)F)n1)N1CCN(c2ccccn2)CC1,86,.,86,.,.
Cc1ccc(C)c(N2CCN(C(=O)c3ccccc3Br)CC2)c1,/,.,/,/,/
Cn1c(=O)c2c(nc(SCC(=O)OCc3ccccc3)n2C)n(C)c1=O,.,.,80,.,.
Clc1ccc(Sc2ccc(/C=N/n3cnnc3)o2)cc1,77.4,.,.,.,.
O=S(=O)(/N=C(/Nc1cccc2ccccc12)c1ccccc1)c1cccs1,90.0,.,84.3,.,.
c1cn2cc(-c3ccc4c(c3)OCO4)nc2s1,.,.,.,.,.
CC(=O)c1cc(C#N)c(SCC(=O)OC(C)(C)C)nc1C,.,.,.,.,.
COC(=O)c1ccccc1NC(=S)NC(NC(=O)COc1ccccc1)C(Cl)(Cl)Cl (stereo not drawn),.,.,.,.,.
OCCNc1nc(N2CCN(Cc3ccccc3)CC2)nc2ccccc12,.,.,54,.,.
COCC(=O)N(CCc1ccc(OC)cc1)Cc1nc2ccccc2c(=O)[nH]1,.,.,.,.,.
CCN1CCN(C(=O)C2=C(C(=O)O)CCCC2)CC1,.,.,.,.,.
CCCN1CCN(CCCNC(=O)Cn2nc(-c3ccccc3)ccc2=O)CC1,.,.,.,.,.
CCOc1cc(C(=S)N2CCC(O)CC2)ccc1OS(=O)(=O)c1ccc(Br)cc1,87,.,68,.,.
CCCn1c(NC(=O)C2COc3ccccc3O2)nc2ccccc21 (stereo not drawn),.,.,.,.,.
CCOc1ccc(OCC)c(NC(=O)CN2CCC(NC(=O)c3cccc(F)c3)CC2)c1,74,.,68,.,.
COc1ccc(-c2cnnn2-c2ccc(NC(=O)c3ccc(S(=O)(=O)N4CCCCC4)cc3)cc2)cc1,/,.,/,/,/
CCCCNC(=O)CC1N=C2c3ccccc3N=C(SCC(=O)Nc3cccc(OC)c3)N2C1=O (stereo not drawn),.,.,.,.,.
COC(=O)C(/C=N/OCc1ccc([N+](=O)[O-])cc1)NC(=O)c1cccc(Cl)c1 (stereo not drawn),79,.,61,.,.
Cc1sc2nc3c(C(=O)N4CCN(c5ccccn5)CC4)cccn3c(=O)c2c1C,.,/,.,.,.
CCc1ccc(NCc2cc3c(C)nn(-c4ccccc4)c3[nH]c2=O)cc1,.,.,92,.,.
CCC(C)(C)n1nnnc1C(c1ccc2ncccc2c1)N1CCN2CCCC2C1 (stereo not drawn),59.0,.,.,.,.
COC(=O)c1ccc(CN2C(=O)c3ccccc3S2(=O)=O)cc1,83.9,.,59.8,.,.
COc1ccc(CC(=O)OCC(=O)Nc2ccc(Cl)cn2)cc1,.,.,.,.,.
CC(C)C(=O)Nc1ccc(NC(=S)NC(=O)c2ccc([N+](=O)[O-])cc2)cc1,.,.,.,.,.
SMILES,CYP2C19 inh,Pyk2 oligo antag,CYP2C9 inh,CYP2C9 activ,CYP2C19 act
COC(=O)c1ccc(C(=O)OC)c(NC(=O)CN2CCN(c3ccccc3)CC2)c1,.,.,.,.,.
CN(C)CCCOC(=O)Cc1ccc(Cl)cc1,69.3,.,.,.,.
CCCCCCCCCCNC(=O)C(=O)Nc1ccccn1,55.3,.,.,.,.
Cc1ccc(C)c(N2CCN(C(=O)c3ccc4nc(-c5ccco5)c(-c5ccco5)nc4c3)CC2)c1,.,.,.,.,.
COc1ccc(C(=O)c2sc(NC(C)C)nc2N)cc1OC,86,.,.,.,.
N#Cc1c(-c2ccccc2)nc2n(-c3ccccc3)nc(C(=O)Nc3ccccc3)n2c1=O,.,.,.,.,.
Cc1nc(SCC(=O)Nc2ccc3c(c2)OCCO3)c2oc3ccccc3c2n1,96,.,73,.,.
COc1ccc(OC)c(C(=O)CSc2nnc(Cc3cccs3)n2C)c1,89,.,.,.,.
O=C(O)CC1=C(O)C(=O)N(c2ccccc2)C1c1ccccc1 (stereo not drawn),.,.,.,.,.
O=C(CS(=O)(=O)c1cccc(Cl)c1)Nc1ccccc1Cl,78,.,.,.,.
O=C(CCCCCn1c(=O)[nH]c2ccccc2c1=O)N1CCN(Cc2ccc3c(c2)OCO3)CC1,64.8,.,79.6,.,.

# Screening results (PubChem)
